# Compounds without any hit were thinned out: in the full panel of roughly 83,000, 20% have a hit.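 Plates (96-well) were seeded with cells, treated with compound at one concentration, and incubated for 48 hours before percent growth was determined.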 The source made the active and inactive calls. The calls were made as follows: active = growth percent below 10; inactive = the rest.
# Test system: HL-60(TB) leukemia
# Experiment: NCI-60 one-dose screen, 48 h (100 = growth as untreated, 0 = no growth, -100 = all killed)
# Conditions: 10 µM unless noted
row,Structure (SMILES),growth
1,CCOC(=O)c1ccc2c(c1)nc(-c1ccc(OCc3ccccc3)c(OC)c1)n2-c1cc(C(C)(C)C)[nH]n1,81.6% (inactive)
2,CC(=O)Nc1sc2c(c1-c1nc3ccccc3s1)CNC2,28.4% (inactive)
3,O=C(Nc1cccc(Cl)c1)Oc1c(Cl)c(Cl)c(Cl)c(Cl)c1Cl,101% (inactive)
4,COc1ccc(C2CC(c3ccccc3)=Nc3ccccc3S2)cc1 (stereo not given),85.7% (inactive)
5,Cn1nc(C(F)(F)F)cc1-c1cc(Cl)c(OCc2ccc(Cl)cc2)c(-c2ccc(Cl)c(C(F)(F)F)c2)c1O,-24.3% (active)
6,CC(=O)N(C)c1ccc([N+](=O)[O-])cc1,72.8% (inactive)
7,Cn1cnc([N+](=O)[O-])c1Sc1nnc(-c2ccccc2)c(-c2ccccc2)n1,104% (inactive)
8,Cc1cc(Cl)nc(N(CCCNc2ccnc3cc(Cl)ccc23)Cc2ccccn2)n1,12% (inactive)
9,CCOC(=O)C1=NN(c2ccccc2)C(=O)/C1=C\N1C(=O)/C(=C/c2cccc(O)c2)SC1=S,93.2% (inactive)
10,Cc1ccc(-n2nc3n(/c2=N\C(=O)NS(=O)(=O)c2ccc(C)cc2)CCN3C2=NCCN2)cc1,146% (inactive)
11,COc1ccc(C(=O)Nc2cccc(-c3cc(=O)c4c(OC)c(OC)c(OC)cc4o3)c2)cc1,44.8% (inactive)
12,O=C(NCCN1CCOCC1)OCc1ccc2c(Cl)cc(Cl)c(O)c2n1,73.1% (inactive)
13,COc1ccc(OC)c(C2C(C#N)=C(N)Oc3cc(O)ccc32)c1 (stereo not given),88.6% (inactive)
14,Nc1ncc(-c2ccc3ncnc(N4CCc5cc(F)c(Cl)cc54)c3c2)cc1C(F)(F)F,21.5% (inactive)
15,COC(=O)c1ccc(Cn2cnc3c(N)ncnc32)cc1,67.6% (inactive)
16,Cc1ccc(-c2cc3c(SCC(=O)Nc4cc(C(F)(F)F)ccc4Cl)nccn3n2)cc1,12.6% (inactive)
17,CC(C)n1c(/C=C/[C@@H](O)C[C@@H](O)CC(=O)O)c(-c2ccc(F)cc2)c2ccccc21,91.4% (inactive)
18,COc1cc(/C=C/C(=O)/C=C/c2ccc(-n3ccnc3C)cc2)ccc1O,49.5% (inactive)
19,COCCNC(=O)Cc1cc(-c2ccc(Cl)cc2)n(-c2ccccc2)c1C,66.4% (inactive)
20,O=C(CSc1nc(-c2ccccc2)cn1-c1ccc(Cl)cc1)c1ccc([N+](=O)[O-])cc1,95.8% (inactive)

row,Structure (SMILES),growth
1,CCN1CCN(c2cc(C)nc(N(CCNc3ccnc4cc(Cl)ccc34)Cc3ccc4c(c3)OCO4)n2)CC1,-61.8% (active)
2,Oc1ccc(Cl)cc1-c1cc(-c2ccc(F)cc2)n[nH]1,74.9% (inactive)
3,NS(=O)(=O)c1ccc(N=Nc2ccc(-c3nn4cc(-c5ccccc5)nc4s3)cc2)cc1,91.5% (inactive)
4,O=C(Nc1cccc(F)c1)Nc1cccc(Cl)c1,-10.6% (active)
5,CCOC(=O)CC1CSC(c2cccc(Cl)c2)=N1 (stereo not given),98.8% (inactive)
6,CCOc1cc(Cl)c(C(C)NC(=O)c2cccc(OC)c2)cc1OCC (stereo not given),-32.8% (active)
7,CCCCCCCCCCn1cc[n+](C)c1,51.9% (inactive)
8,O=C(Nc1ccc(OS(=O)(=O)c2ccc(F)cc2)cc1)c1ccc(Cl)cc1,90.9% (inactive)
9,O=C1OCC2=C1C(c1cccc(Cl)c1)c1cc3c(cc1N2CCO)CCC3 (stereo not given),-26.3% (active)
10,O=C1C(Nc2ccc(Br)cc2)=C(I)C(=O)c2ncccc21,-43.2% (active)
11,CN1CCN(CCOc2ccc(-c3cnc4c(-c5cccc(F)c5)cnn4c3)cc2)CC1,10.7% (inactive)
12,COc1c(O)cc2oc3cc(O[C@@H]4OC(C)[C@@H](O)[C@H](O)C4O)c(CC=C(C)C)c(O)c3c(=O)c2c1CC=C(C)C (stereo not given in full),90.4% (inactive)
13,Cc1c(C)c2c(c(C)c1OC(=O)CCC(=O)[O-])CCC(C)(CCCCCCCCCCC[P+](c1ccccc1)(c1ccccc1)c1ccccc1)O2 (stereo not given),-35.2% (active)
14,c1cc(C2CCCCC2)ccc1-c1cnc2nonc2n1,-27.3% (active)
15,COC1OCC(OS(=O)(=O)c2ccc(C)cc2)C(OC(=O)c2ccccc2)C1OC(=O)c1ccccc1 (stereo not given),25.4% (inactive)
16,Cc1nc2c(nnn2-c2ccccc2)c2nc(-c3ccccc3)oc(=O)c12,109% (inactive)
17,Cc1cc2ccccc2nc1-c1ccccc1F,97.4% (inactive)
18,COc1cccc(NCc2nnc(Nc3ccc(Cl)cc3)c3ccccc23)c1,-27.1% (active)
19,O=C(Nc1cccc(C(F)(F)F)c1)C(Cl)Cl,94.1% (inactive)
20,COc1ccc(OC)c(CCn2cncc2-c2c[nH]c3ccccc23)c1,80.8% (inactive)
